Hits are enriched below; roughly 19% of the tested compounds scored in any of these assays.
HT1080 IDH1KD tx: toxicity to HT-1080 IDH1 knockdown cells (counter line). HT-1080 IDH1 knockdown viability, ATP luminescence, 48 h. Potency, µM (titrated, usually from 46.1 µM), for the others: top-dose activity, negative = toxicity, usual class: cytotoxic. actives 2% (n = 360,000). AID 686971;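 further: potency means the concentration at half of the fitted maximal effect; 0% = DMSO wells and -100% = cell-free medium wells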
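After a 2 h attachment period, IDH1KD HT-1080 cells took pin-transferred compound for 48 h at 37 °C; ATP-based luminescence after 10 min room-temperature reagent incubation reported viability.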
IL1B secr inh: inflammasome signaling inhibition, IL-1 beta readout. THP-1 LPS/ATP IL-1B secretion, AlphaLISA, 16 h; active compounds read low. activity change, % at 57.5 µM. actives 4.7% (n = 360,000); in the data active means activity change below about -50%; inconclusive means mostly about -30% to -49%
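THP-1 cells pretreated 1 hr with compounds (up to 57.5 uM final), then stimulated with LPS (250 ng/mL final) plus ATP (1.25 mM final); secreted IL-1B measured by AlphaLISA after 16 hr, decreased signal indicating inhibition.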
TDP1 cell CPT: DT40-hTDP1 cell growth loss with CPT; chicken DT40 Tdp1-/-;hTDP1 cells + 20 nM CPT, ATP luminescence, 48 h; Potency, µM (titrated, usually from 46.2 µM), for the others: at the highest dose activity change, negative = growth inhibition, most hits filed as inhibitors; actives 12% (n = 420,000); AID 686979; further: potency means the concentration at half of the fitted maximal effect; nearly all actives have a fitted effect of over 55% in size
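Chicken DT40 Tdp1-/- cells complemented with human TDP1, 400 cells/well, exposed to compounds plus 20 nM camptothecin for at least 48 h at 37 C; viability read as ATP content by CellTiter-Glo luminescence.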
ELG1 repair inh: blocks ELG1-dependent DNA repair in HEK293T cells | HEK293T ELG1-luciferase reporter, luminescence, 16 h; DNA damage induced by 5-fluorouridine | AID 504467 | Potency, µM (doses to about 46.1 µM), for the others: top-dose activity change, negative = inhibition, usual class: inhibitors | actives 2.3% (n = 330,000); further: potency means the concentration at half of the fitted maximal effect; nearly all actives have a fitted effect of over 55% in size
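In this reporter screen, reduction of luminescence relative to DMSO vehicle indicated activity. Compounds and 5-fluorouridine were added together to 2,000 cells per well, incubated for 16 hr at 37 °C, then developed with ONE-Glo.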
HT1080NT lethal: kills 2HG-producing HT-1080-NT fibrosarcoma cells. HT-1080-NT fibrosarcoma viability, CellTiter-Glo ATP luminescence, 48 h. Potency, µM (doses to about 46.1 µM), for the others: at the highest dose activity, negative = less viability, hits mostly cytotoxic. actives 1.6% (n = 360,000). AID 686970;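 further: NT is the 2HG producing partner of a matched IDH1 knockdown line; potency means the concentration at half of the fitted maximal effect; 0% = DMSO-treated cells and -100% = media-only wells without cells; nearly all actives have a fitted effect of over 55% in size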
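Read-out is CellTiter-Glo luminescence after 10 minutes at room temperature, following 48 hours' compound treatment of HT-1080-NT cells (750 cells/well, RPMI, 5% FBS, 37 degrees C).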
DT40 TDP1 no CPT: qHTS for Inhibitors of human tyrosyl-DNA phosphodiesterase 1 (TDP1): qHTS in cells in absence of CPT; DT40 Tdp1-/- hTDP1 cells, no CPT, ATP luminescence, 48 h; Potency, µM (top dose mostly 46.2 µM), for inactives: top-dose activity change, negative = growth inhibition, usual class: inhibitors; actives 15% (n = 420,000); AID 686978, 2013; further: potency means the concentration at half of the fitted maximal effect; nearly all actives have a fitted effect of over 55% in size
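A cellular qHTS used chicken DT40 cells lacking endogenous Tdp1 but carrying stably transfected human TDP1. Compounds were applied without camptothecin, and cell growth kinetics were judged by ATP-dependent luminescence after ≥48 hr.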
* hit, by the source's call; ? = inconclusive; . = no result given; [ ] = remark or other dose. Unless noted, the call rests on the fitted dose curve; in most records, active means well fitted curve in the direction sought with a large enough effect; inconclusive means small, poorly fitted or top-dose-only effect, or another doubt; inactive means no such curve, though single readings can be large; an effect the other way counts as inactive or inconclusive. Unless noted, on the % scale 0 is the no-effect control and ±100 the full control effect.

SMILES	HT1080 IDH1KD tx	IL1B secr inh	TDP1 cell CPT	ELG1 repair inh	HT1080NT lethal	DT40 TDP1 no CPT
CC(OC(=O)c1ccc(-n2cnnn2)cc1)C(=O)Nc1ccc(F)c(F)c1F (stereo unspecified)	4%	-9	-22%	2%	-5%	-7%
O=C(Nc1ccc(F)cc1C(F)(F)F)C1CCN(c2ncccn2)CC1	.	.	-14%	.	.	-3%
Cc1cc(Cl)c2oc(C(=O)N3CCOCC3)c(C)c2c1	8%	-28	?	.	16%	-22%
COc1ccc(-c2csc(NC(=O)C3CC(=O)N(Cc4ccco4)C3)n2)cc1 (stereo unspecified)	-16%	-61*	?	-12%	-16%	21µM*
CC1(Oc2ccc(-n3ccnc3)cc2)CCN(Cc2cccn2-c2nccs2)C1 (stereo unspecified)	8%	0	29µM*	.	9%	18µM*
CC(NC(=O)CNC(=O)c1ccccc1Br)c1cccs1 (stereo unspecified)	13%	20	7%	9%	0%	0%
O=C(Nc1cccc(S(=O)(=O)N2CCCCCC2)c1)C1CC(=O)N(c2ccc3c(c2)OCCO3)C1 (stereo unspecified)	-1%	4	-14%	?	5%	-19%
C[C@@H]1CN([C@@H](C)CO)C(=O)CCCn2cc(nn2)CO[C@H]1CN(C)S(=O)(=O)c1cccc(C#N)c1	6%	21	10%	.	14%	11%
Cc1ccc2c(CN3CCN(S(=O)(=O)c4ccccc4C(F)(F)F)CC3)cc(=O)oc2c1C	-6%	3	?	16µM*	-11%	23µM*
COc1ccc2ccccc2c1CN1CCc2nnc(C(NS(C)(=O)=O)C(C)C)n2CC1 (stereo unspecified)	.	.	?	.	.	-17%
COCCN(C(=O)COC(=O)/C=C/c1ccccc1Cl)c1c(N)n(Cc2ccccc2)c(=O)[nH]c1=O	-6%	?	?	-5%	0%	?
CC1(C)CC(=O)C(C=NCCO)=C(O)C1	16%	4	18µM*	-6%	26%	?
Cc1nc2cc(-c3ccccc3)nn2c(C)c1CCC(=O)Nc1ccc(F)cc1F	.	.	10µM*	.	.	12µM*
CCOC(=O)c1cc2c(c(-c3ccccc3)n1)[C@@H](CCO)N(S(=O)(=O)C(C)(C)C)C2	-1%	-10	4%	.	2%	-8%
Cc1ccc([C@H]2C[C@H](O)[C@@H](n3cc(C4CC4)nn3)CN2C(=O)C2CCCCC2)cc1	3%	14	0%	.	5%	6%
O=C(Nc1cc(Sc2ccccn2)cc([N+](=O)[O-])c1)c1ccc(Cl)cc1	?	-66*	?	?	?	23µM*
CCOC(=O)Cc1csc(NC(=O)C(NC(=O)C2CCC(C)CC2)C(C)C)n1 (stereo unspecified)	-1%	23	?	8.2µM*	3%	8.2µM*
CCCCOc1ccccc1C(=O)N(Cc1sccc1C)C1CCS(=O)(=O)C1 (stereo unspecified)	.	.	?	.	.	21µM*

High-throughput results (PubChem BioAssay)
